This is a sample that favours compounds with a hit; in the whole collection about 5.2% have one here.
PfM18AAP inh: blocks P. falciparum M18 aspartyl aminopeptidase; recombinant PfM18AAP, H-Glu-NHMec fluorogenic cleavage; inhibition, % at 7.35 µM; hit rate 1.2% among 290,000; AID 1822;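 active = inhibition above the campaign mean inhibition over all tested compounds plus 3 SD, cut at about 28% in these data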
NRP1-CendR mod: NRP-1/CendR interaction modulation. inhibition, % at 25 µM. AID 602438. FAM-RPARPAR peptide binding to NRP-1, fluorescence polarization. hit rate 0.85% among 360,000. O14786;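 active = inhibition or corrected inhibition above about 18%, plus a signal ratio from 0.5 to 1.5, limit read from the data, passing the limit was not always enough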
A3A deaminase: human APOBEC3A DNA deaminase inhibition; P31941; recombinant A3A, FAM/TAMRA ssDNA deamination fluorescence; inhibition, % at 20 µM; hit rate 0.41% among 330,000;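 active = at least 40% inhibition at 20 µM here, with at most 30% in a related deaminase screen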
ALR H2O2 inh: blocks human ALR sulfhydryl oxidase activity; P55789; purified ALR, DTT oxidation, H2O2 HRP-luminol luminescence; inhibition, % (test concentration not listed); hit rate 3.8% among 290,000; AID 485317;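 active = mean replicate inhibition above about 79%, with every replicate also reaching it, limit read from the data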
Yeast superoxide: yeast age-related superoxide inhibition as caloric restriction mimetic | S. cerevisiae aged cells, superoxide DHE fluorescence; hits give low values | superoxide response (% of plate mean), % at 10 µM | hit rate 0.18% among 330,000;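 active = superoxide response under a set limit, about three screen SD below normal, cut at about 65% in these data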;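 also: yeast aged for seven days with compound at 30 °C before DHE staining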
APOBEC3G inh: blocks human APOBEC3G single-stranded DNA deamination | recombinant A3G, ssDNA deamination FAM/TAMRA fluorescence | hit rate 0.28% among 330,000 | inhibition, % at 20 µM | Q9HC16;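 active = inhibition of at least 40% at 20 µM, with no more than 30% in the related APOBEC3A deaminase screen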
Numbers stand for hits; . = inactive; / = not tested or not shown.

SMILES | PfM18AAP inh | NRP1-CendR mod | A3A deaminase | ALR H2O2 inh | Yeast superoxide | APOBEC3G inh
O=[N+]([O-])c1cc(S(=O)(=O)N2CCCCCC2)ccc1F | . | . | / | 97 | . | /
N#C[C@@H]1N(Cc2ccccc2)C(=O)[C@H]2CC3C=CC21O3 (stereo partly drawn) | / | . | . | . | . | .
O=C(Cc1ccccc1)NNC(=S)Nc1ccccc1 | . | . | . | . | . | .
O=C1N(c2ccccc2)C[C@@H]2C[C@@H](c3cccs3)N3CCC[C@@]123 | . | . | . | . | . | .
O=C(NNC(=O)c1ccccc1C(=O)O)c1ccc(S(=O)(=O)N2CCCCC2)cc1 | . | . | . | / | / | .
CCOC(=O)CNC(=S)N(CCCN1CCCC1)Cc1cccs1 | . | . | . | 99 | . | .
CCC(=O)NC(=S)Nc1ccc(S(=O)(=O)NC(C)=O)cc1 | . | 24.7 | . | . | . | .
Cc1cc(N(CCO)CCO)ccc1N=Nc1cc(F)ccc1F | . | . | . | 99 | . | .
O=C(CCS(=O)(=O)c1ccccc1)OCC(=O)N1CCN(S(=O)(=O)c2ccc(Cl)cc2)CC1 | / | . | . | . | . | .
COc1ccc(C(=O)CN2CCN(c3ccc(Cl)cc3)CC2)cc1OC | . | . | . | . | . | .
Oc1ccc(-c2n[nH]c(=S)n2-c2ccc3c(c2)OCCO3)cc1 | . | . | . | / | . | .
CCOC(=O)c1sc(N)c(C(=O)OC)c1C | . | . | . | . | . | .
O=C(NCCN1CCOCC1)c1cc(Cl)ccc1Cl | . | . | . | . | . | .
COc1cccc(/C=N/Nc2nn3cnnc3c3ccccc23)c1O | 31 | . | . | . | . | .
O=C(CC1C(=O)NCCN1C(=O)Nc1ccc(F)cc1F)Nc1cc(Cl)ccc1Cl (stereo not drawn) | . | . | . | . | . | .
COc1ccc(N/C=C/C(=O)c2ccccc2)cc1 | . | . | . | . | . | .
O=c1cc(C(F)(F)F)nc(SC/C=C/c2ccccc2)[nH]1 | . | . | . | 78.2 | . | .
COc1cc(-c2nc(-c3ccccc3)c(-c3cccs3)[nH]2)cc(OC)c1O | . | . | . | 98 | . | .
COCC(C)NC(=O)c1cc(S(=O)(=O)N2CCCCC2)ccc1N1CCOCC1 (stereo not drawn) | . | . | . | . | . | .
CC1(C)CC(=O)C=C(OC(=O)c2ccc(Cl)cc2)C1 | . | . | . | 98 | . | .
Cc1ccc2nc(NCc3ccccc3)[nH]c2c1 | . | . | / | 99 | . | /
COc1cccc(-n2nnnc2SCC(=O)NCCc2ccccc2)c1 | . | . | . | / | . | .
CCOC(=O)c1[nH]cnc1C(=O)N[C@@H](C)c1ccccc1 | / | . | . | . | . | .
COc1ccc(NC(=O)/C=C/c2cccc(F)c2)cn1 | . | 19 | . | . | . | .
CN(C(=O)CCc1nc2ccccc2c(=O)[nH]1)C1CCS(=O)(=O)C1 (stereo not drawn) | / | . | . | . | . | .
SMILES | PfM18AAP inh | NRP1-CendR mod | A3A deaminase | ALR H2O2 inh | Yeast superoxide | APOBEC3G inh
CCc1onc(C)c1C(=O)Nc1cc(C)ccc1OC | . | 33.9 | . | . | . | .
COc1ccc2nc(Nc3nc(CSc4nc5ccccc5s4)cc(=O)[nH]3)nc(C)c2c1 | / | / | . | . | . | .
Cc1ccc(-n2c(SCC(=O)O)nc3sc4c(c3c2=O)C(C)CCC4)cc1 (stereo not drawn) | . | . | . | 98 | . | .
COc1cccc2c1C(=O)c1c(O)c3c(c(O)c1C2=O)C[C@@](O)(C(=O)CO)C[C@@H]3O[C@H]1C[C@H](N)[C@H](O)[C@H](C)O1 | 28 | . | . | . | . | .
CSc1nc(O)c(C(c2ccc(F)cc2)c2c(O)nc(SC)[nH]c2=O)c(=O)[nH]1 | / | . | . | . | . | .
COc1ccc(N2CCN(S(=O)(=O)c3cccs3)CC2)cc1 | . | . | . | . | . | .
CC(C)(C)S(=O)(=O)c1cnc(N2CCCC2)nc1N | . | . | . | . | . | .
CCOC(=O)c1c(N)sc(-c2ccccc2)c1C | . | . | . | 99 | . | .
Cc1c(O)ccc2c(CN3CCN(CCO)CC3)cc(=O)oc12 | . | . | . | 90.0 | . | .
CCN(CC)c1ccc(N)cc1 | / | . | . | 97 | . | .
OC[C@H]1O[C@H](c2nc(-c3nc(-c4cccc(-n5cccc5)c4)no3)cs2)C[C@@H]1O | / | . | / | / | / | /
CNC(=O)c1cc2c(cn1)[nH]c1ccccc12 | / | . | . | . | . | .
Cc1cc(C)n2nc(S(=O)(=O)N(C)c3ccccc3)nc2n1 | . | . | . | . | . | .
COc1ccc(NC(C)=O)cc1NC(=O)c1c(C)noc1C | / | . | / | / | / | /
Cc1ccc(C2C3CSCC=C3C(C#N)=C(N)C2(C#N)C#N)cc1 (stereo not drawn) | . | . | . | 93.4 | . | .
Cc1ccc2c(c1)-c1c(cnn1CC(=O)N(Cc1ccco1)C1CCCCC1)CO2 | . | . | . | . | . | .
Cc1c(N=C2SCC(=O)N2/N=C\c2ccc(Br)cc2)c(=O)n(-c2ccccc2)n1C | . | . | . | 92.3 | . | .
N#Cc1nnn2c1nc(N)c1c(Cl)cccc12 | / | . | / | / | / | /
O=c1c2ccc(Cl)cc2[nH]c(=S)n1CCCN1CCOCC1 | . | . | . | 95 | . | .
COc1ccc(/C=C\C(=O)c2c(O)ccc3c(C)cc(=O)oc23)cc1 | . | . | . | 97 | . | .
COc1ccccc1NC(=S)N(Cc1ccc(Cl)cc1)CC1CCC(C(=O)O)CC1 (stereo not drawn) | . | 28 | . | . | . | .
Cc1cc(S(=O)(=O)NCc2ccccc2)ccc1OCC(=O)N1CCOCC1 | . | . | . | . | . | .
COc1cc(C(=O)NCC(c2ccco2)N2CCc3ccccc32)cc(OC)c1OC (stereo not drawn) | / | . | . | 93 | . | .
C[C@@]12CCC=C[C@H]1[C@H](c1ccc(C(F)(F)F)cc1)N(Cc1ccccc1)C2=O | / | 26.4 | . | . | . | .
Nc1ncn(C(=S)Nc2ccccc2)n1 | / | . | / | / | / | /
SMILES | PfM18AAP inh | NRP1-CendR mod | A3A deaminase | ALR H2O2 inh | Yeast superoxide | APOBEC3G inh
O=C(NNC(=S)Nc1cccc(C(F)(F)F)c1)c1ccc(Cl)cc1Cl | . | . | . | . | . | .
N#CC1=C(N)SC(N)=C(C#N)C1CCC1CCCCC1 | 32.0 | / | . | . | . | .
Cc1ccc(C)c(S(=O)(=O)N2CCCOC2CNC(=O)C(=O)NC2CCCC2)c1 (stereo not drawn) | . | . | . | . | . | .
C=CCOc1ccc(C(=O)/C=C2/C(=O)Nc3ccccc32)cc1 | . | . | . | / | . | .
Cc1ccc(NC(=O)c2cccc(Oc3ccc([N+](=O)[O-])cc3)c2)c(C(=O)O)c1 | . | . | . | 97 | . | .
CN(C)c1ccc(N=Cc2nc(-c3ccccc3)oc2OC(=O)c2cccc(Cl)c2)cc1 | . | 28.3 | . | . | . | .
CC(C(=O)Nc1ccc(O)cc1C(=O)O)N1C(=O)/C(=C\c2cccs2)SC1=S (stereo not drawn) | . | . | . | 87 | . | .
CC1=Nc2ccccc2/C1=C/c1sc(=S)n(-c2cccc(C(=O)O)c2)c1O | . | . | / | / | / | /
